In the library only some 2.9% were active in any assay of this set; here they are far more common.
ADAM17 inh = ADAM17 inhibitors, primary screen, biochemical, QFRET; Disintegrin and metalloproteinase domain-containing protein 17 (Homo sapiens), P78536; recombinant ADAM17, EDANS/DABCYL FRET peptide cleavage; inhibition, % at 6.95 µM; 370,000 compounds, 0.83% hits;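 active means inhibition above the mean of compounds lying between control limits plus 3 SD, set per campaign, cut at about 8.5% in these data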;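 further: 0% = DMSO-only wells as the low control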
proKLK7 act = proKLK7 zymogen activators, primary screen, biochemical, fluorescence intensity | AID 652039, 2013 | purified proKLK7, EDANS-DABCYL substrate fluorescence; 100% is mature enzyme control, 0% vehicle | 370,000 compounds, 0.9% hits | activation, % at 7 µM | Kallikrein-7 (Homo sapiens), P49862;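 active means activation above the mean of all tested compounds plus 3 SD, computed per campaign excluding outliers beyond control limits, cut at about 13% in these data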
Target sequence (P49862 whole entry, looked up): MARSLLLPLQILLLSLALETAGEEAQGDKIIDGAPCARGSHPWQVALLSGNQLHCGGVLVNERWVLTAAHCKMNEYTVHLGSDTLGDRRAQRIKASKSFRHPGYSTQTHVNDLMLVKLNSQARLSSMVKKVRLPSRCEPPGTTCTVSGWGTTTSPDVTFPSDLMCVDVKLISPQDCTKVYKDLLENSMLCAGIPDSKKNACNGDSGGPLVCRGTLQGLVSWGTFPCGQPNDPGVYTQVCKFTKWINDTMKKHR
ADAM10 inh = human ADAM10 inhibitors, primary screen, biochemical, QFRET, HTS | Disintegrin and metalloproteinase domain-containing protein 10 (Homo sapiens), O14672 | recombinant ADAM10, EDANS/DABCYL FRET peptide cleavage, 3 h | inhibition, % at 7 µM | 370,000 compounds, 0.62% hits | AID 720582, 2013;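 active means inhibition above a per-campaign cutoff equal to the mean of compounds falling between control-based bounds plus 3 SD, cut at about 20% in these data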;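 further: 0% = DMSO wells while the 100% control is not disclosed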
PLCb3 inh = human PLC-beta3 inhibitors, primary screen, biochemical, fluorescence; AID 720704, 2013; 370,000 compounds, 0.18% hits; 1-phosphatidylinositol 4,5-bisphosphate phosphodiesterase beta-3 (Homo sapiens), Q01970; Purified PLC-beta3, fluorogenic substrate; inhibition, % at 12.2 µM; in the data active means inhibition above about 11%;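 further: 0% = median of compound wells on plate and 100% = full blocker control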
PLC-gamma1 inh = PLC-gamma1 enzyme inhibitors, primary screen, biochemical, fluorescence, purified enzyme; 1-phosphatidylinositol 4,5-bisphosphate phosphodiesterase gamma-1 (Homo sapiens), P19174; inhibition, % at 12.2 µM; 370,000 compounds, 0.84% hits; fluorogenic substrate; AID 720700, 2013
PLCg1 ctr = PLC-gamma1 enzyme inhibitors, counter-screen for PLC-beta3 inhibitor project, biochemical, fluorescence | shares compounds with PLC-gamma1 inh | purified PLC-gamma1, fluorogenic substrate | inhibition, % at 12.3 µM | 3,300 compounds, 3.1% hits | AID 743258, 2014
PLCbeta3 conf = PLC-beta3 inhibitor confirmation, biochemical, fluorescence, purified enzyme; 3,300 compounds, 1% hits; inhibition, % at 12.3 µM; fluorogenic substrate fluorescence; shares compounds with PLC-gamma1 inh; in the data active means inhibition above about 11%
* hit, by the source's call. Unless noted, no stated cut-off is given here; in the data, active means inhibition above about 9.5%; inactive means the rest.

How did Cc1cc(C)c(OCCN2CCCC2)c(Cl)c1 do in these assays?
ADAM17 inh: -4; proKLK7 act: 0; ADAM10 inh: -2; PLCb3 inh: -3; PLC-gamma1 inh: 0

Results for CCN(CC)C(=O)CC[C@H]1CC[C@]2(CCCN(C3CCCCC3)C2)O1 ?
ADAM17 inh: 3; proKLK7 act: 0; ADAM10 inh: 7; PLCb3 inh: 2; PLC-gamma1 inh: 2

Results for COC(=O)C1CN(Cc2ccc(OC)cc2)CCS(=O)(=O)N1Cc1ccc(OC)cc1 (stereo not drawn) ?
ADAM17 inh: -7; proKLK7 act: 0; ADAM10 inh: -9; PLCb3 inh: -5; PLC-gamma1 inh: -3

How did Cc1ccc(C)c(N(Cc2ccccc2F)S(C)(=O)=O)c1 do in these assays?
ADAM17 inh: 4; proKLK7 act: 1; ADAM10 inh: 10; PLCb3 inh: 0; PLC-gamma1 inh: 10*; PLCg1 ctr: -1; PLCbeta3 conf: 1

What do the screens show for `CCNC(=O)C1(C)CCN1C(=O)CCc1cccc(Cl)c1` (stereo not drawn)?
ADAM17 inh: 7; proKLK7 act: 0; ADAM10 inh: 12; PLCb3 inh: 8; PLC-gamma1 inh: 14*; PLCg1 ctr: -8; PLCbeta3 conf: -4

Results for CCCCn1c(N)c(N(CCOC)C(=O)COC(=O)COc2cc(C)ccc2Cl)c(=O)[nH]c1=O ?
ADAM17 inh: -1; proKLK7 act: 1; ADAM10 inh: -1; PLCb3 inh: -7; PLC-gamma1 inh: 0

Results for CC1CN(c2ccc([N+](=O)[O-])c(NCCOc3ccccc3)c2)CCN1 (stereo not drawn) ?
ADAM17 inh: 2; proKLK7 act: 0; ADAM10 inh: 15; PLCb3 inh: 11*; PLC-gamma1 inh: 8; PLCg1 ctr: 0; PLCbeta3 conf: 1

How did Cc1cc2nc(-c3cccc(Cl)c3)c(CC(C)(C)C)n2c(C)c1Br do in these assays?
ADAM17 inh: -2; proKLK7 act: 1; ADAM10 inh: -11; PLCb3 inh: -1; PLC-gamma1 inh: -2

What do the screens show for `COc1ccc(N2CCN(C(=O)COC(=O)c3ccc(C)o3)CC2)cc1`?
ADAM17 inh: 1; proKLK7 act: 0; ADAM10 inh: -5; PLCb3 inh: -8; PLC-gamma1 inh: -1

Results for Cc1ccc2c(CN3CC(C)CC(C)C3)cc(=O)oc2c1C (stereo not drawn) ?
ADAM17 inh: 6; proKLK7 act: -1; ADAM10 inh: 3; PLCb3 inh: 5; PLC-gamma1 inh: 11*; PLCg1 ctr: -8; PLCbeta3 conf: -7

What do the screens show for `COCC(=O)N(C)c1nnc(-c2ccc([N+](=O)[O-])cc2)s1`?
ADAM17 inh: -8; proKLK7 act: 0; ADAM10 inh: 0; PLCb3 inh: -2; PLC-gamma1 inh: 5

How did COc1cccc(NC(=O)N(C)C[C@@H]2OCc3cn(nn3)CCCC(=O)N([C@H](C)CO)C[C@H]2C)c1 do in these assays?
ADAM17 inh: -1; proKLK7 act: 0; ADAM10 inh: -5; PLCb3 inh: -3; PLC-gamma1 inh: 0

What do the screens show for `CC(C)C[C@@]12C(=O)N(c3cccc(Br)c3)C(=O)N1[C@H](c1ccc(F)cc1)[C@@H]1C(=O)N(C3CCCCC3)C(=O)[C@@H]12`?
ADAM17 inh: 2; proKLK7 act: 0; ADAM10 inh: 16; PLCb3 inh: 3; PLC-gamma1 inh: 2

Results for COC(=O)[C@]12C[C@H](CC(=O)N3CCC(c4ccccc4)CC3)C(=O)N(CCC3=CCCCC3)C1=C[C@H](C(C)C)O[C@@H]2C1CC1 ?
ADAM17 inh: -3; proKLK7 act: 0; ADAM10 inh: -1; PLCb3 inh: -2; PLC-gamma1 inh: 1

Results for CCOC(=O)c1c(C)n(-c2ccc(C)cc2)c2c(CC(C)=O)c(Br)c(OC)c(O)c12 ?
ADAM17 inh: 5; proKLK7 act: 0; ADAM10 inh: 11; PLCb3 inh: 7; PLC-gamma1 inh: 10*; PLCg1 ctr: -5; PLCbeta3 conf: -3

How did O=C1C(Nc2ccc(O)cc2)=C/C(=N/S(=O)(=O)c2cccs2)c2ccccc21 do in these assays?
ADAM17 inh: 4; proKLK7 act: 1; ADAM10 inh: 5; PLCb3 inh: 7; PLC-gamma1 inh: 20*; PLCg1 ctr: 29*; PLCbeta3 conf: 11*

What do the screens show for `COc1cc(C=C2C(=O)C=CC2=O)ccc1O`?
ADAM17 inh: 5; proKLK7 act: -1; ADAM10 inh: 6; PLCb3 inh: 16*; PLC-gamma1 inh: 30*; PLCg1 ctr: 0; PLCbeta3 conf: 2

How did CCOC(=O)N1CCC(NS(=O)(=O)c2ccc3c(c2)CCN3C(C)=O)CC1 do in these assays?
ADAM17 inh: 3; proKLK7 act: 1; ADAM10 inh: 0; PLCb3 inh: 6; PLC-gamma1 inh: 12*; PLCg1 ctr: -7; PLCbeta3 conf: -4

How did COCCCNC(=O)Cc1c(C)c2c(cc(C)c3c(C(C)(C)C)coc32)oc1=O do in these assays?
ADAM17 inh: -171; proKLK7 act: -12; ADAM10 inh: -432; PLCb3 inh: -149; PLC-gamma1 inh: -101

How did COc1ccc(C2NC(=O)NC(C)=C2C(=O)OCC2CCCCC2)cc1OC (stereo not drawn) do in these assays?
ADAM17 inh: 6; proKLK7 act: 0; ADAM10 inh: 9; PLCb3 inh: -1; PLC-gamma1 inh: 11*; PLCg1 ctr: -4; PLCbeta3 conf: -1

What do the screens show for `CCOC(=O)C1=C(O)/C(=C/c2ccc(-c3ccccc3C(=O)O)o2)SC1=Nc1ccc(C)cc1`?
ADAM17 inh: -2; proKLK7 act: 0; ADAM10 inh: -2; PLCb3 inh: -112; PLC-gamma1 inh: -82

Results for O=C(Nc1ccccc1C(=O)Nc1ccc(Br)cn1)c1cccc([N+](=O)[O-])c1 ?
ADAM17 inh: -6; proKLK7 act: 0; ADAM10 inh: -11; PLCb3 inh: -7; PLC-gamma1 inh: 10*; PLCg1 ctr: -9; PLCbeta3 conf: -2
